Assay outcomes from PubChem BioAssay.
An excerpt weighted towards active compounds, which were near 3.8% of everything screened.
A549 tox = kills or reduces viability of A549 cells in Nrf2 counter-screen. Potency, µM (titrated, usually from 46 µM), without a hit: top-dose activity change, negative = cytotoxicity, hits mostly inhibitors. 0.16% of 390,000 active. A549 ARE-Fluc cells, CellTiter-Fluor viability, 18-24 h; further: on the % scale 0 is the no-effect control and ±100 the full control effect
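A549 ARE_Fluc cells in 5% FBS OPTI-MEM were exposed to compounds in concentration-response for 18-24 h at 37 deg C. Viability was read by CellTiter-Fluor fluorescence (Ex 405/Em 525) after 30 min, before the luciferase read.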
HepG2 tox-1 = counter-screen for TGF-b inhibitors: cytotoxicity in HepG2 cells; HepG2 CAGA-GFP viability, ATP luminescence, 18 h; Potency, µM (series often up to 46.1 µM), for inactives: top-dose activity change, negative = cytotoxicity, usual class: cytotoxic; AID 588856; 0.76% of 410,000 active
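CellTiter-Glo luminescence gave cytotoxicity after 18 hours at 37 degrees C. The cells were HepG2 CAGA-GFP in 1% FBS DMEM, stimulated with 500 pg/mL TGF-beta after compound addition. %Activity was normalised to no-cell wells (complete cell-killing) and DMSO (no toxicity), and curves were fitted and classified.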
ATXN2 expr inh = ATXN2 expression inhibition. HEK-293 ATXN2-luciferase reporter, luminescence, 24 h. Potency, µM (top dose mostly 57 µM), inactives show at the highest dose activity change, negative = inhibition, actives largely listed as inhibitors. 0.72% of 360,000 active. AID 1745845; further: on the % scale 0 is the no-effect control and ±100 the full control effect; nearly all actives have a fitted effect of over 55% in size
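ATXN2-luciferase reporter cells (luciferase flanked by upstream and downstream ATXN2 gene portions) were treated 24 h at 37 °C with compounds at up to 57 uM. SteadyGlo luminescence gave expression; GF-AFC fluorescence gave viability.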
S2 tox = cell viability loss in ATXN counter-screen. 0.49% of 400,000 active. S2 cells (HEK-293 line with an ATXN2-luciferase reporter) viability, CellTiter-Fluor protease fluorescence, 24 h. AID 651635. Potency, µM (top dose mostly 56.7 µM), hits mostly cytotoxic; further: nearly all actives have a fitted effect of over 40% in size
TGFb SMAD3 inh = TGF-b pathway inhibition. HepG2 CAGA-GFP TGF-b/SMAD3 reporter, GFP fluorescence, 18 h; TGF-beta stimulated, 500 pg/mL final. Potency, µM (highest dose often 46.1 µM), for the others: at the top dose activity, negative = inhibition, hits mostly inhibitors. 1.2% of 410,000 active; further: on the % scale 0 is the no-effect control and ±100 the full control effect; nearly all actives have a fitted effect of over 65% in size
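Inhibition was scored as loss of TGF-beta-induced (500 pg/mL final, 18 hours, 37 degrees C) GFP in HEPG2 cells carrying a CAGA-GFP reporter, in DMEM with 1% FBS. Well GFP was summed per cell; Activity was normalised to unstimulated and stimulated DMSO wells, then concentration-response fitting.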
Nrf2 block = blocks Nrf2 signaling; AID 504444; A549 ARE-Fluc reporter, luciferase luminescence, 18-24 h; 2.1% of 360,000 active; Potency, µM (highest dose often 46 µM), inactives show at the highest dose activity change, negative = inhibition, actives largely listed as inhibitors; further: on the % scale 0 is the no-effect control and ±100 the full control effect; nearly all actives have a fitted effect of over 60% in size
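Quantitative HTS in A549 cells stably bearing an antioxidant response element-firefly luciferase construct. Inhibition of Nrf2-driven transcription was scored by luminescence after 18-24 h of compound exposure at 37 °C.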
TGFb CAGA inh = confirmation of TGF-b signaling inhibitors in HepG2 reporter cells; Potency, µM (series often up to 46.1 µM), inactives show at the top dose activity, negative = inhibition, actives largely listed as inhibitors; shares compounds with TGFb SMAD3 inh; 63% of 1,600 active; HepG2 CAGA-GFP TGF-b reporter, GFP fluorescence, 18 h; cells stimulated with TGF-beta, 500 pg/mL; further: on the % scale 0 is the no-effect control and ±100 the full control effect; nearly all actives have a fitted effect of over 65% in size
HepG2 tox-2 = HepG2 cytotoxicity, TGF-b inhibitor counterscreen; 27% of 1,600 active; shares compounds with TGFb SMAD3 inh; HepG2 CAGA-GFP viability, ATP luminescence, 18 h; cells stimulated with TGF-beta, 500 pg/mL; Potency, µM (series often up to 46.1 µM), without a hit: at the top dose activity, negative = cytotoxicity, most hits filed as inhibitors; AID 720535; further: on the % scale 0 is the no-effect control and ±100 the full control effect; nearly all actives have a fitted effect of over 70% in size
CCL64 TGFb inh = orthogonal confirmation of TGF-b inhibitors in CCL64 cells; shares compounds with TGFb SMAD3 inh; CCL64 CAGA-GFP reporter, TGF-b stimulated, GFP fluorescence, 18 h; Potency, µM (top dose mostly 46.1 µM), without a hit: at the highest dose activity, negative = inhibition, most hits filed as inhibitors; 41% of 1,600 active; AID 720536; further: nearly all actives have a fitted effect of over 65% in size
COP TGFb inh = blocks TGF-b signaling in HepG2 COP reporter | HepG2 COP-GFP TGF-b reporter, GFP fluorescence, 18 h; cells stimulated by added recombinant TGF-beta | Potency, µM (series often up to 46.1 µM), inactives show at the highest dose activity, negative = inhibition, most hits filed as inhibitors | 3% of 1,600 active | shares compounds with TGFb SMAD3 inh; further: nearly all actives have a fitted effect of over 70% in size
* hit, by the source's call; i = inactive; ? = inconclusive; . = not tested or not shown. The call rests on the fitted dose curve; in most records, active means well fitted curve in the direction sought with a large enough effect; inconclusive means small, poorly fitted or top-dose-only effect, or another doubt; inactive means no such curve, though single readings can be large; an effect the other way counts as inactive or inconclusive. Potency means the concentration at half of the fitted maximal effect.

SMILES	A549 tox	HepG2 tox-1	ATXN2 expr inh	S2 tox	TGFb SMAD3 inh	Nrf2 block	TGFb CAGA inh	HepG2 tox-2	CCL64 TGFb inh	COP TGFb inh
COc1ccc(-c2cc3ccc(OC)cc3cn2)cc1	4%	4%	5%	i	-26%	?	.	.	.	.
COc1ccccc1NC(=O)c1cc2cc(Br)ccc2cc1O	-17%	-49%	.	i	5.6µM*	-32%	7.3µM*	8.2µM*	5.8µM*	68%
COc1cc(C(=O)c2cocc2C(=O)c2ccc3c(c2)OCO3)cc(OC)c1OC	-8%	4%	6%	i	?	-5%	-10%	1%	-15%	-14%
O=C(Nc1ccccc1Cl)C1CCN(c2nc3ccccc3[nH]2)CC1	-5%	-8%	.	.	-16%	.	.	.	.	.
CN(C)c1ncnc2c1ccn2C1OC(CO)C(O)C1O (stereo not given)	-8%	0.13µM*	1%	i	0.22µM*	?	0.23µM*	1.3µM*	6.5µM*	25%
COc1ccc(Cc2nc3ccc(C(=O)NCc4cc(Br)ccc4OC)cc3o2)cc1	3%	-15%	.	.	0%	.	.	.	.	.
CC(C)(C)c1ccc(/C=C2\SC(=O)N(CCNC(=O)c3cccc(S(=O)(=O)N4CCOCC4)c3)C2=O)cc1	-3%	-19%	-11%	?	13µM*	?	7.3µM*	?	?	18%
COc1ccccc1NC(=O)C1=C(C)Nc2nc(SCc3ccc(Cl)cc3)nn2C1c1ccccc1Cl (stereo not given)	-1%	-2%	14%	i	-23%	0%	.	.	.	.
CCC(C)[C@H]1COCCS(=O)(=O)N1Cc1ccccc1 (stereo not given in full)	11%	3%	-21%	i	7%	7%	.	.	.	.
COc1ccc(CNC(=O)Nc2ccc3c(c2)N(C)C(=O)c2ccccc2S3)cc1	-5%	-32%	.	.	-22%	?	.	.	.	.
O=C(Nc1ccc(Cl)cc1)N(Cc1nc2ccccc2c(=O)[nH]1)Cc1cccs1	-4%	8%	-20%	?	10µM*	?	21µM*	?	?	38%
CCOC(=O)N1CCN(C(=O)COc2cccc3c2CCN(Cc2cccc(C)c2)C3=O)CC1	-4%	-7%	-8%	i	?	?	?	-25%	?	-8%
COc1ccccc1Cc1c(-c2ccc(F)cc2)nc2ccc(Br)cn12	.	-32%	-12%	?	10µM*	.	?	?	?	43%
CCOC(=O)C1CCN(C(=O)c2c(C)oc3c2C(=O)c2ccccc2C3=O)CC1	?	2.8µM*	?	?	4.5µM*	?	2.1µM*	5.2µM*	7.3µM*	5.8µM*
CC(C)n1ncc2c(C(=O)N3CCN(Cc4ccc(Cl)s4)CC3)cc(C3CC3)nc21	-1%	-1%	-9%	?	10µM*	-8%	?	-29%	?	-9%
CC(Oc1ccc(Cl)cc1Cl)C(=O)NC1=NN(c2ccccc2)C(=O)C1 (stereo not given)	-7%	-28%	1%	i	18µM*	-11%	?	?	?	61%
CCN1CCN(S(=O)(=O)c2ccc(Cl)c(C(=O)N(C)CCOc3ccc(Cl)cc3)c2)CC1	-10%	-9%	-29%	i	14µM*	?	13µM*	?	?	12%
Cc1ccc([C@H]2N[C@]3(CCCN(Cc4ccc(F)cc4)C3=O)[C@H]3C(=O)N(C)C(=O)[C@@H]23)cc1	.	-51%	1%	i	?	.	.	.	.	.
COc1ccccc1NC(=S)N=Nc1c(O)[nH]c2ccc(Br)cc12	-24%	11%	.	?	?	?	?	?	3.3µM*	-3%
CCOC(=O)c1cc(-c2ccccc2)n(CCCC(=O)Nc2ccc(C)cc2C)c1C	6%	-26%	.	.	0%	.	.	.	.	.
Cc1cccc(NC(=O)c2cnc3sc(N4CCCC4)nn3c2=O)c1C	4%	-1%	.	.	?	?	.	.	.	.
Cc1ccc(C)c(S(=O)(=O)Nc2ccccc2C(=O)Nc2cc(C)on2)c1	-25%	-36%	?	i	7.9µM*	-23%	?	?	?	22%
Oc1ccccc1-c1cc(C(F)(F)C(F)F)nc(-c2ccccc2)n1	-17%	-4%	-8%	i	-4%	?	.	.	.	.
COc1ccccc1Nc1ncnc2c1c(C)c(C)n2CCO	8%	-8%	63%	i	-6%	?	.	.	.	.
Cc1ccc(C)c(OCCC(=O)Nc2cccc(S(=O)(=O)N3CCCCC3)c2)c1	?	-5%	-8%	i	13µM*	?	23µM*	-24%	?	6%
COc1ccc(NC(=O)Nc2ccc(F)cc2F)cc1	7%	0%	38%	i	-1%	?	.	.	.	.
